For assay [1], the system named is PRMT1 (protein arginine N-methyltransferase 1). Nature of the assay: small molecules binding arginine methyltransferase PRMT1 – biochemical, small-molecule microarray, 635 nm fluorescence, primary screen (AID 1088).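 Note: binding of Prmt1 protein to compounds spotted on small-molecule microarray slides.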 The note with it: higher = more signal.
The nature of assay [2]: growth effects on S. cerevisiae YJM789 – YJM789 clinical isolate, OD600, 24 h, basal, primary screen (AID 1089).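 Note: growth of clinical yeast isolate S. cerevisiae YJM 789 seeded 1000 cells per well; test concentration not given here.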 The note with it: higher = more signal, called active from +8 up or from −8 down.
A short description of assay [3]: S. pombe growth modifiers, basal conditions – strain 972, OD600, 24 h, no modulator, primary screen (AID 1090).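 Note: basal condition with compound alone and no growth modifier present; test concentration not given here.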 The note with it: S. pombe 972 growth, higher = more signal, called active from +8 up or from −8 down.
A short description of assay [4]: budding yeast growth modifiers under rapamycin – strain BY4716, OD600, 96 h, primary screen (AID 1091). Note: test concentration not given here. The note with it: S. cerevisiae BY4716 + rapamycin, higher = more signal, called active from +8 up or from −8 down.
Assay [5] deals with Torsin-1A-interacting protein 2 (Homo sapiens) (UniProt Q8NFQ8). Nature of the assay: small molecules binding lysate-expressed LULL1 – cell lysate, human LULL1 lysate, 635/667 nm fluorescence, primary screen (AID 1092).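 Note: probe is lysate of COS7 cells overexpressing human LULL1; score merges per-feature 667 nm fluorescence with signal-to-noise.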 The settings on record: small-molecule microarray, hLULL1 lysate binding, 635 nm fluorescence; higher = more signal.
Chain of Torsin-1A-interacting protein 2 (Homo sapiens) (Q8NFQ8 whole entry, looked up): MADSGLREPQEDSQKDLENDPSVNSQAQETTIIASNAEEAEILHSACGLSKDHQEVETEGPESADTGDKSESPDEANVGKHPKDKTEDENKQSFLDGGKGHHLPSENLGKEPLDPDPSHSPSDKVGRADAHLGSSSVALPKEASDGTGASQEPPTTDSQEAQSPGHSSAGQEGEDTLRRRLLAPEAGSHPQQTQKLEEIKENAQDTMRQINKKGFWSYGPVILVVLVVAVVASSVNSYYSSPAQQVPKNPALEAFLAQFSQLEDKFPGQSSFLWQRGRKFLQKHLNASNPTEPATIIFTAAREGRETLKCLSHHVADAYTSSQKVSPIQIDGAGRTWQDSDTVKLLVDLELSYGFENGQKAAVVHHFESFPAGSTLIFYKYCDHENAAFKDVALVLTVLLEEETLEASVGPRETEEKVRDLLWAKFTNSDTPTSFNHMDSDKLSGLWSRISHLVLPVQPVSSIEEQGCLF
The nature of assay [6]: optical density change of DRC41 E. coli – strain DRC41, OD650, 24 h, E. coli filamentation project, primary screen (AID 1093).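 Note: MC1000 strain lacking acrAB efflux and sulA so SOS filamentation is blocked; test concentration not given here.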 The settings on record: E. coli DRC41 growth, higher = more signal, called active from +8 up or from −8 down.
The nature of assay [7]: probe aLefty2 binding to arrayed compounds – biochemical, biotinylated probe, 635/667 nm fluorescence, primary screen (AID 1094).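 Note: score merges spot fluorescence near 667 nm with spot signal-to-noise ratio.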 The settings on record: small-molecule microarray, higher = more signal.
For assay [8], the system named is Noggin (protein binding on small-molecule microarray). Briefly: small molecules binding Noggin protein – biochemical, 635/667 nm fluorescence, primary screen (AID 1095).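 Note: score merges 667 nm feature fluorescence with signal to noise over triplicate slides.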 The settings on record: 635 nm fluorescence, higher = more signal.
Assay [9] addresses Neurogenic locus notch homolog protein 3 (Homo sapiens) (UniProt Q9UM47). Nature of the assay: small molecules binding NOTCH3 protein – biochemical, 635/667 nm fluorescence, primary screen (AID 1096). The note with it: small-molecule microarray, 635 nm fluorescence, higher = more signal.
The nature of assay [10]: probe aEGFR binding to arrayed compounds – biochemical, biotinylated probe, 635/667 nm fluorescence, primary screen (AID 1097).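 Note: probe is a biotinylated anti-EGFR antibody binding compounds printed on slides; score combines fluorescence near 667 nm and signal to noise of each spot.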 The note with it: small-molecule microarray, higher = more signal.

Activity calls are given as the source filed them.

Chain of Neurogenic locus notch homolog protein 3 (Homo sapiens) (Q9UM47 whole entry, looked up): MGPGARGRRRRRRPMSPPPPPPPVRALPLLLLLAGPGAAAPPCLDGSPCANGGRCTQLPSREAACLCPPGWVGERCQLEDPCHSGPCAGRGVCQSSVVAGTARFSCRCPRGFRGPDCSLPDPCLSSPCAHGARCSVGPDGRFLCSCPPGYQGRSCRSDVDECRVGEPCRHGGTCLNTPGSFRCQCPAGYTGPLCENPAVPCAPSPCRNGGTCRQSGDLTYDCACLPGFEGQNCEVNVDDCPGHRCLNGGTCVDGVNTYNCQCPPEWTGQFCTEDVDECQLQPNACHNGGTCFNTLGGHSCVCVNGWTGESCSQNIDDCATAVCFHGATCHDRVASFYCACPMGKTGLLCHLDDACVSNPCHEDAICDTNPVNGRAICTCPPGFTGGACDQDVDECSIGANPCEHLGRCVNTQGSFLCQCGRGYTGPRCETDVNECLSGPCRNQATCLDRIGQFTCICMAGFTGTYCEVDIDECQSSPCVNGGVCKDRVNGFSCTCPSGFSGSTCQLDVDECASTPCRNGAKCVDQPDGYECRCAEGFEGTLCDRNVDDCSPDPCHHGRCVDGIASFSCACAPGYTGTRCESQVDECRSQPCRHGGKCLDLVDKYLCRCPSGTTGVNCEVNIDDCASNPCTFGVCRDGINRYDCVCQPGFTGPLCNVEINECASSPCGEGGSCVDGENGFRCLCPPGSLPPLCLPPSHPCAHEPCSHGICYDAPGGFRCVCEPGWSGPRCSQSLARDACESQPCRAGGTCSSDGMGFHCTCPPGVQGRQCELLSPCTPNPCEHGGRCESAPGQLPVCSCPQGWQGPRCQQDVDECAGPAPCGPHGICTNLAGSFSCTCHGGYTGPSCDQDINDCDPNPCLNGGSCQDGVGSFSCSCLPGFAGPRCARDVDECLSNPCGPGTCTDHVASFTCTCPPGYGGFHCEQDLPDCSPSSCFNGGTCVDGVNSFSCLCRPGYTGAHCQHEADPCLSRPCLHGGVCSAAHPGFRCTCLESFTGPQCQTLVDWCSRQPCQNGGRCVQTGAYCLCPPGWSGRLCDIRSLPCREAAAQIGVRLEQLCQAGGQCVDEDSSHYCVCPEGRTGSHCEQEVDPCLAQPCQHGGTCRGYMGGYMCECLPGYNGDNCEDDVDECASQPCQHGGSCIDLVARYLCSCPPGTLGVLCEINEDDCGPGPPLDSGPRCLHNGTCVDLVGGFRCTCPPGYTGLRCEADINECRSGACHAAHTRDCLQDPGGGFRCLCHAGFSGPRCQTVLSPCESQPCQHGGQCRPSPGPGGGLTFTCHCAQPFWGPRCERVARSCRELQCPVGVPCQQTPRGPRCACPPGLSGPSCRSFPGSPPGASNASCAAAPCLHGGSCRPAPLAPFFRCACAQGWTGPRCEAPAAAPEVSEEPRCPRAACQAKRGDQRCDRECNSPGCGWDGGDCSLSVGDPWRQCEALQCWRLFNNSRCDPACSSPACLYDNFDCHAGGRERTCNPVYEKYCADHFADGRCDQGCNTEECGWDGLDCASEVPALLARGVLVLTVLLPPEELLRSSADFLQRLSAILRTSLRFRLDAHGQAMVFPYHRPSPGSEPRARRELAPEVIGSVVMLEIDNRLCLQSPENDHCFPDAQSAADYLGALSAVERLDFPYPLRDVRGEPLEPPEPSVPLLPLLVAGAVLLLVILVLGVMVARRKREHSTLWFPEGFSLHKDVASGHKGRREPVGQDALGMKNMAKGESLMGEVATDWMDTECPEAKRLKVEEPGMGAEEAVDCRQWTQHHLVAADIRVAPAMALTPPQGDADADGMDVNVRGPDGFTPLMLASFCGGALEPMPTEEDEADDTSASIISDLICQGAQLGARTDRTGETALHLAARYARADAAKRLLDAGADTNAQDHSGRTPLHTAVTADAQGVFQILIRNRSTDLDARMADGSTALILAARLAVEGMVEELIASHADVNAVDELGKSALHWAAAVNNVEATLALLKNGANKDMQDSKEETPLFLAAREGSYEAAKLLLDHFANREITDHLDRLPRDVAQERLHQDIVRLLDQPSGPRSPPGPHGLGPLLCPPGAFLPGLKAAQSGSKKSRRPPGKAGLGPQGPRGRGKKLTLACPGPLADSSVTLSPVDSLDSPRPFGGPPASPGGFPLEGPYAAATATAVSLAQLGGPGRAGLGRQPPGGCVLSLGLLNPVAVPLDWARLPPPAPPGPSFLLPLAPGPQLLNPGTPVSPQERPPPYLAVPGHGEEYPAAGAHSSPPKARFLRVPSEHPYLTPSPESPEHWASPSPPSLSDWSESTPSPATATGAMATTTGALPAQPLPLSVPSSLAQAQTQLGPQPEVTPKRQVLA

As to `CC(CCC(=O)OC[C@H]1O[C@H](C#Cc2ccccc2)C=C[C@@H]1Oc1ccc(C)cc1)=NOC[C@@H](O)[C@H]1O[C@@H]2OC(C)(C)O[C@@H]2[C@H]1O`, the composite z-score in [1] was -0.753; in [5], 0.563; in assay [7] it was -0.352; in assay [8], -0.333; in assay [9] it was -1.74; in assay [10], -0.342. Further, the z-score in assay [2] was 0.349 (inactive); in assay [3], -0.0762 (inactive); in [4] it was 0.823 (inactive); in assay [6], 0.142 (inactive).
`COc1ccc([Si](C)(C)[C@@H]2[C@@H](CC(=O)N3CCC[C@H]3CO)O[C@]3(C(=O)N(Cc4cccc(N5CCC5=O)c4)c4ccccc43)[C@H]2C)cc1`: the composite z-score was 1.54 in assay [1]; 2.64 in assay [5]; -0.0204 in [7]; 1.5 in [8]; 1.15 in assay [9]; -0.0953 in assay [10]. Further, the z-score in [2] was -0.569 (inactive); in assay [3], -0.184 (inactive); in assay [4], 0.284 (inactive); in assay [6], 0.37 (inactive).
Take `CCCC=C(CCC)[C@@H](NC(=O)c1ccc(-c2ccccc2)cc1)c1ccc(C(=O)OC)cc1`: the composite z-score in assay [1] is 0.665; in assay [5], 3.33; in assay [7], 0.0997; in assay [8] it was 0.0811; in assay [9], 1.07; in assay [10], -0.022. The z-score in assay [2] was 0.806 (inactive); in [3] it was 1.77 (inactive); in [4], 1.93 (inactive); in [6], -0.665 (inactive).
In the case of `O=C1C[C@@H](O)[C@@H](O)[C@@H]2[C@@H]3C(=O)N(C4CCCCC4)C(=O)[C@@H]3CC[C@H]12`, the composite z-score was 0.387 in [1]; 0.294 in [5]; -0.185 in assay [7]; 0.467 in assay [8]; 0.786 in [9]; -0.127 in assay [10]. The z-score in assay [2] was -0.16 (inactive); in assay [3], -0.268 (inactive); in assay [4], 0.0415 (inactive); in assay [6], 0.666 (inactive).
As for `CC(=O)OC[C@H]1O[C@@H](ON=C(C)CCN2CCc3nc(-c4ccccc4)c(-c4ccccc4)cc3C2)[C@H](OC(C)=O)[C@@H](OC(C)=O)[C@@H]1OC(C)=O`, the composite z-score in assay [1] stood at 1.51; in assay [5], 2.27; in assay [7], 0.0754; in [8], 0.591; in assay [9] it was 1.09; in [10], 0.0291. Moreover, the z-score in [2] was 0.0264 (inactive); in [3], -1.03 (inactive); in [4], -3.53 (inactive); in assay [6], -0.395 (inactive).
For the compound `Cc1ccc(F)cc1S(=O)(=O)N[C@@H]1CCN(Cc2ccc(CC(C)C)cc2)C1`, the composite z-score in assay [1] is 0.446; in assay [5] it was 1.59; in assay [7] it was -0.192; in [8] it was -0.0204; in assay [9], -0.734; in assay [10], -0.17. For the same compound, the z-score in assay [2] was -25.8 (active); in assay [3], -21.4 (active); in [4] it was -4.49 (inactive); in [6], -19.5 (active).
`COCCCNC(=O)[C@]1(Cc2ccccc2)N=C(c2ccc(OCCCO)cc2)O[C@@H]1c1ccccc1`: the composite z-score in [1] was 1.44; in assay [5], 3.61; in assay [7] it was 0.0814; in assay [8], 0.468; in assay [9] it was 0.129; in assay [10], -0.0594. Moreover, the z-score in [2] was -1 (inactive); in [3] it was -1.32 (inactive); in assay [4], -1.41 (inactive); in [6] it was -0.806 (inactive).
With `CCOC(=O)[C@H](CC(C)C)NC(=O)CCC1CC(OC(=O)NCc2cccc3ccccc23)CC2(CCCC(COC(=O)NCCN3CCOCC3)O2)O1` (stereo not given in full), the composite z-score in assay [1] was 1.57; in [5], 2.36; in assay [7], -0.173; in [8] it was 0.344; in [9], 1.11; in assay [10], -0.0828. Moreover, the z-score is -1.26 (inactive) in [2], 0.557 (inactive) in assay [3], -1.04 (inactive) in assay [4] and -0.737 (inactive) in assay [6].
For `CCOC(=O)CCN1C(=O)[C@H]2[C@H]3[C@H](O)[C@H](O)CC(=NNC(=O)OCc4ccc(OC)cc4)[C@@H]3CC[C@H]2C1=O`, the composite z-score in assay [1] was 0.372; in [5] it was 0.97; in assay [7], -0.157; in assay [8] it was 0.38; in [9] it was 1.08; in assay [10], -0.0986. The z-score in assay [2] was -0.162 (inactive); in assay [3], 0.151 (inactive); in assay [4], -0.3 (inactive); in assay [6], 0.0856 (inactive).
Consider `O=C1[C@H]2[C@H]3[C@H](O)[C@H](O)CC(=NOC[C@@H](O)COCc4ccco4)[C@H]3CC[C@H]2C(=O)N1c1cccc(Oc2ccccc2)c1`, for which the composite z-score in assay [1] is -0.267; in [5], -0.306; in [7], -0.172; in assay [8], 1.55; in [9], -0.413; in assay [10] it was -0.174. In addition, the z-score in [2] is -0.19 (inactive); in assay [3], 0.549 (inactive); in assay [4] it was -0.502 (inactive); in assay [6], 0.354 (inactive).
For `O[C@@H](Cc1ccccc1)[C@H]1C2C=CCCC(c3ccccc3)=C2CN1Cc1cccc(Cl)c1` (stereo not given in full), the composite z-score is 1.44 in assay [1]; 1.73 in assay [5]; -0.106 in assay [7]; 0.96 in assay [8]; 1.12 in assay [9]; -0.0549 in assay [10]. The z-score was -0.122 (inactive) in [2], -3.65 (inactive) in assay [3], -1.09 (inactive) in assay [4] and 2.78 (inactive) in assay [6].
`CC(CCC(=O)OC[C@H]1O[C@H](C#Cc2ccccc2)C=C[C@@H]1Oc1ccc(C)cc1)=NOC[C@@H](O)COCc1ccco1`: the composite z-score in assay [1] is -0.25; in assay [5], -0.486; in assay [7], -0.356; in assay [8], -3.08; in [9], -1.76; in assay [10], -0.428. The z-score in assay [2] was 0.594 (inactive); in assay [3], 0.134 (inactive); in assay [4] it was 0.108 (inactive); in [6], 0.147 (inactive).
On to `CC(C)=CCCC(C)=CCON=C1[C@H]2CCn3c(=O)n(C)c(=O)n3[C@H]2[C@H](O)[C@@H]2O[C@H]12`, for which the composite z-score was found to be 1.14 in assay [1]; 0.393 in assay [5]; 0.0315 in assay [7]; 1.18 in assay [8]; 0.651 in assay [9]; 0.081 in assay [10]. For the same compound, the z-score was -0.0766 (inactive) in [2], 0.418 (inactive) in assay [3], 0.407 (inactive) in assay [4] and 0.604 (inactive) in [6].
Consider `CC(CCN1CCc2nc(-c3ccccc3)c(-c3ccccc3)cc2C1)=NO[C@H](C)c1cn([C@@H]2COC[C@H]2O)nn1`, for which the composite z-score in assay [1] is 1.49; in [5], 2.03; in [7], 0.0218; in assay [8], 0.224; in [9] it was 0.299; in assay [10], -0.137. For the same compound, the z-score in assay [2] was -0.0653 (inactive); in [3], -1.35 (inactive); in assay [4] it was -4.33 (inactive); in [6] it was 0.364 (inactive).

Values taken from PubChem BioAssay.
